# This excerpt belongs to a sample that is enriched for the strongest signals.
# B1: MD-2 (Homo sapiens) (protein)
# chain: MLPFLFFSTLFSSIFTEAQKQYWVCNSSDASISYTYCDKMQYPISINVNPCIELKGSKGLLHIFYIPRRDLKQLYFNLYITVNTMNLPKRKEVICRGSDDDYSFCRALKGETVNTTISFSFKGIKFSKGKYKCVVEAISGSPEEMLFCLEFVILHQPNSN
# B2: E-Selectin (Mus musculus), Q00690 (protein)
# chain: MNASRFLSALVFVLLAGESTAWYYNASSELMTYDEASAYCQRDYTHLVAIQNKEEINYLNSNLKHSPSYYWIGIRKVNNVWIWVGTGKPLTEEAQNWAPGEPNNKQRNEDCVEIYIQRTKDSGMWNDERCNKKKLALCYTASCTNASCSGHGECIETINSYTCKCHPGFLGPNCEQAVTCKPQEHPDYGSLNCSHPFGPFSYNSSCSFGCKRGYLPSSMETTVRCTSSGEWSAPAPACHVVECEALTHPAHGIRKCSSNPGSYPWNTTCTFDCVEGYRRVGAQNLQCTSSGIWDNETPSCKAVTCDAIPQPQNGFVSCSHSTAGELAFKSSCNFTCEQSFTLQGPAQVECSAQGQWTPQIPVCKAVQCEALSAPQQGNMKCLPSASGPFQNGSSCEFSCEEGFELKGSRRLQCGPRGEWDSKKPTCSAVKCDDVPRPQNGVMECAHATTGEFTYKSSCAFQCNEGFSLHGSAQLECTSQGKWTQEVPSCQVVQCPSLDVPGKMNMSCSGTAVFGTVCEFTCPDDWTLNGSAVLTCGATGRWSGMPPTCEAPVSPTRPLVVALSAAGTSLLTSSSLLYLLMRYFRKKAKKFVPASSCQSLQSFENYHVPSYNV
# Columns and labels:
# Experiment in all cases: glycan array binding signal (z-score within array); higher = stronger binding
# Settings in all cases: glycan notation: IUPAC condensed, linker removed
# [1] = target: Fuc(a1-2)Gal(b1-4)GlcNAc(b1-3)Gal(b1-4)GlcNAc(b1-3)Gal(b1-4)GlcNAc
# Procedure, shortened: (§1)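 Columns mapping to the same glycan were averaged after glycan names were converted to IUPAC-condensed notation. The data come from 3228 arrays in the Consortium for Functional Glycomics database, limited to those with an available protein sequence. Binding is reported as a within-array Z-score averaged across arrays of one protein sequence and across linkers.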
# [2] = target: Fuc(a1-3)[Gal(b1-4)]GlcNAc(b1-4)Gal(b1-4)[Fuc(a1-3)]GlcNAc(b1-4)Gal(b1-4)[Fuc(a1-3)]GlcNAc
# Procedure, shortened: as §1
# [3] = target: Gal(b1-4)GlcNAc(b1-3)[GlcNAc(b1-6)]Gal(b1-4)GlcNAc
# Procedure, shortened: as §1
# Gal3S(b1-3)GalNAc = target: Gal3S(b1-3)GalNAc
# Procedure, shortened: as §1
# Gal3S4S(b1-4)GlcNAc = target: Gal3S4S(b1-4)GlcNAc
# Procedure, shortened: as §1
# Gal3S6S(b1-4)GlcNAc6S = target: Gal3S6S(b1-4)GlcNAc6S
# Procedure, shortened: as §1
# Gal6S(b1-4)Glc6S = target: Gal6S(b1-4)Glc6S
# Procedure, shortened: as §1
# GalNAc(b1-3)Gal = target: GalNAc(b1-3)Gal
# Procedure, shortened: as §1
# [4] = target: GlcNAc(a1-6)Gal(b1-4)GlcNAc
# Procedure, shortened: as §1
# [5] = target: GlcNAc(b1-2)Man(a1-3)[GlcNAc(b1-2)Man(a1-6)]Man(b1-4)GlcNAc(b1-4)GlcNAc
# Procedure, shortened: as §1
# [6] = target: GlcNAc(b1-3)Gal(b1-3)GalNAc
# Procedure, shortened: as §1
# [7] = target: GlcNAc(b1-4)GlcNAc(b1-4)GlcNAc(b1-4)GlcNAc(b1-4)GlcNAc
# Procedure, shortened: as §1
# [8] = target: GlcNAc(b1-4)GlcNAc(b1-4)GlcNAc(b1-4)GlcNAc(b1-4)GlcNAc(b1-4)GlcNAc
# Procedure, shortened: as §1
# Man(a1-2)Man(a1-3)Man = target: Man(a1-2)Man(a1-3)Man
# Procedure, shortened: as §1
# [9] = target: Man(a1-3)[Man(a1-6)]Man(a1-6)[Man(a1-3)]Man(b1-4)GlcNAc(b1-4)GlcNAc
# Procedure, shortened: as §1
# Man(a1-6)Man = target: Man(a1-6)Man
# Procedure, shortened: as §1
# Neu5Ac(a2-3)Gal(b1-4)Glc = target: Neu5Ac(a2-3)Gal(b1-4)Glc
# Procedure, shortened: as §1
# [10] = target: Neu5Ac(a2-3)Gal(b1-4)[Fuc(a1-3)]GlcNAc(b1-3)Gal
# Procedure, shortened: as §1
# [11] = target: Neu5Ac(a2-6)Gal(b1-4)GlcNAc(b1-2)Man(a1-3)[GlcNAc(b1-2)Man(b1-4)GlcNAc(b1-2)Man(a1-6)]Man(b1-4)GlcNAc(b1-4)GlcNAc
# Procedure, shortened: as §1
# [12] = target: Neu5Ac(a2-6)Gal(b1-4)GlcNAc(b1-2)Man(a1-3)[Neu5Ac(a2-6)Gal(b1-4)GlcNAc(b1-2)Man(a1-6)]Man(b1-4)GlcNAc(b1-4)GlcNAc
# Procedure, shortened: as §1
# [13] = target: Neu5Gc(a2-3)Gal(b1-4)GlcNAc
# Procedure, shortened: as §1
# [14] = target: Fuc(a1-2)[GalNAc(a1-4)]Gal(b1-4)GlcNAc
# Procedure, shortened: as §1
# [15] = target: Fuc(a1-3)[Gal(b1-4)]GlcNAc(b1-4)Gal(b1-4)[Fuc(a1-3)]GlcNAc
# Procedure, shortened: as §1
# [16] = target: Fuc(a1-3)[Gal3S(b1-4)]Glc6S
# Procedure, shortened: as §1
# [17] = target: Fuc(a1-3)[Gal3S(b1-4)]GlcNAc6S
# Procedure, shortened: as §1
# [18] = target: Gal(b1-4)GlcNAc(b1-3)GalNAc
# Procedure, shortened: as §1
# [19] = target: Gal3S(b1-3)[Fuc(a1-4)]GlcNAc
# Procedure, shortened: as §1
# [20] = target: GlcNAc(b1-3)[GlcNAc(b1-6)]GalNAc
# Procedure, shortened: as §1
# GlcNAc(b1-6)GalNAc = target: GlcNAc(b1-6)GalNAc
# Procedure, shortened: as §1
# [21] = target: Man(a1-3)[Man(a1-6)]Man(b1-4)GlcNAc(b1-4)GlcNAc
# Procedure, shortened: as §1
# Neu5Ac(a2-3)Gal = target: Neu5Ac(a2-3)Gal
# Procedure, shortened: as §1
# [22] = target: Neu5Ac(a2-3)Gal(b1-3)[Fuc(a1-4)]GlcNAc
# Procedure, shortened: as §1
# [23] = target: Neu5Ac(a2-3)Gal(b1-4)GlcNAc
# Procedure, shortened: as §1
# [24] = target: Neu5Ac(a2-3)Gal(b1-4)GlcNAc(b1-3)Gal(b1-4)GlcNAc(b1-3)Gal(b1-4)GlcNAc
# Procedure, shortened: as §1
# [25] = target: Neu5Ac(a2-3)Gal(b1-4)[Fuc(a1-3)]GlcNAc(b1-3)Gal(b1-4)[Fuc(a1-3)]GlcNAc(b1-3)Gal(b1-4)[Fuc(a1-3)]GlcNAc
# Procedure, shortened: as §1
# [26] = target: Neu5Ac(a2-3)Gal(b1-4)[Fuc(a1-3)]GlcNAc6S
# Procedure, shortened: as §1
# [27] = target: Neu5Gc(a2-3)Gal(b1-3)[Fuc(a1-4)]GlcNAc
# Procedure, shortened: as §1
Binder,glycan array binding signal (z-score) [1],glycan array binding signal (z-score) [2],glycan array binding signal (z-score) [3],glycan array binding signal (z-score) (Gal3S(b1-3)GalNAc),glycan array binding signal (z-score) (Gal3S4S(b1-4)GlcNAc),glycan array binding signal (z-score) (Gal3S6S(b1-4)GlcNAc6S),glycan array binding signal (z-score) (Gal6S(b1-4)Glc6S),glycan array binding signal (z-score) (GalNAc(b1-3)Gal),glycan array binding signal (z-score) [4],glycan array binding signal (z-score) [5],glycan array binding signal (z-score) [6],glycan array binding signal (z-score) [7],glycan array binding signal (z-score) [8],glycan array binding signal (z-score) (Man(a1-2)Man(a1-3)Man),glycan array binding signal (z-score) [9],glycan array binding signal (z-score) (Man(a1-6)Man),glycan array binding signal (z-score) (Neu5Ac(a2-3)Gal(b1-4)Glc),glycan array binding signal (z-score) [10],glycan array binding signal (z-score) [11],glycan array binding signal (z-score) [12],glycan array binding signal (z-score) [13],glycan array binding signal (z-score) [14],glycan array binding signal (z-score) [15],glycan array binding signal (z-score) [16],glycan array binding signal (z-score) [17],glycan array binding signal (z-score) [18],glycan array binding signal (z-score) [19],glycan array binding signal (z-score) [20],glycan array binding signal (z-score) (GlcNAc(b1-6)GalNAc),glycan array binding signal (z-score) [21],glycan array binding signal (z-score) (Neu5Ac(a2-3)Gal),glycan array binding signal (z-score) [22],glycan array binding signal (z-score) [23],glycan array binding signal (z-score) [24],glycan array binding signal (z-score) [25],glycan array binding signal (z-score) [26],glycan array binding signal (z-score) [27]
B1,0.156,-0.473,-0.262,-0.242,3.89,6.6,6.38,-0.354,-0.163,-0.316,-0.326,4.23,5.59,-0.386,0.116,0.081,-0.127,-0.504,-0.331,-0.321,-0.291,,,,,,,,,,,,,,,,
B2,-0.255,,,,,,,,,,,,,,,,,,,,,-0.301,0.598,5.1,2.52,-0.338,4.55,-0.279,-0.272,-0.288,-0.277,4.47,-0.333,-0.184,3.13,3.24,4.57

# — the supplement of paper PMC8728848
